# About 79,000 compounds went through this panel and 15% of them were active in at least one assay; those are over-represented in the sample as a whole. A number with no mark means an inactive call. Activity calls are given as the source filed them. Rule as the data show it: active = growth inhibition above about 70%; inactive = the rest.
# Key:
# [1] = NCI Yeast Anticancer Drug Screen. Data for the rad50 strain (AID 155);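 also: 0% = growth of vehicle-only cultures of the same strain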; settings: S. cerevisiae rad50 strain growth inhibition, hits give high values
# Method in brief: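 Inhibition values express reduced yeast growth in compound-treated cultures relative to vehicle-treated controls.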
# [2] = NCI Yeast Anticancer Drug Screen. Data for the mec2-1 strain (AID 157); settings: S. cerevisiae mec2-1 strain, hits give high values
# Method in brief: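 Yeast mec2-1 mutant treated with compound. Readout: growth inhibition vs vehicle controls.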
# [3] = NCI Yeast Anticancer Drug Screen. Data for the sgs1 mgt1 strain (AID 161);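 also: 0% = growth of cultures given vehicle only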; settings: S. cerevisiae sgs1 mgt1 strain, hits give high values
# Method in brief: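 Inhibition of yeast growth, normalised to vehicle-treated controls, is reported for a strain bearing genetic alterations in DNA damage repair.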
# [4] = NCI Yeast Anticancer Drug Screen. Data for the cln2 rad14 strain (AID 165);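 also: 0% = growth equal to vehicle treated cultures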; settings: S. cerevisiae cln2 rad14 strain, hits give high values
# Method in brief: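 cln2 rad14 yeast strain; compound exposure; growth inhibition read vs vehicle controls.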
# [5] = NCI Yeast Anticancer Drug Screen. Data for the bub3 strain (AID 167); settings: S. cerevisiae bub3 mutant strain, hits give high values
# Method in brief: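 Steps: expose the mutant yeast strain to compound; grow alongside vehicle-treated cultures; measure growth; express inhibition against the vehicle cultures.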
# [6] = NCI Yeast Anticancer Drug Screen. Data for the mlh1 rad18 strain (AID 175); settings: S. cerevisiae mlh1 rad18 strain growth inhibition, hits give high values
# Method in brief: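 Yeast w/ defined DNA-repair lesions; compound exposure; growth vs vehicle controls → % inhibition.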
# [7] = at 5.0 µM (retest, dose inferred, filed as 0.5)
# [8] = at 50.0 µM (retest, dose inferred, filed as 5.0)
Compound,"growth inhibition [1, 7]","growth inhibition [1, 8]",growth inhibition ([1]; at 50.0 µM),"growth inhibition [2, 7]","growth inhibition [2, 8]",growth inhibition ([2]; at 50.0 µM),"growth inhibition [3, 7]","growth inhibition [3, 8]",growth inhibition ([3]; at 50.0 µM),"growth inhibition [4, 7]","growth inhibition [4, 8]",growth inhibition ([4]; at 50.0 µM),"growth inhibition [5, 7]","growth inhibition [5, 8]",growth inhibition ([5]; at 50.0 µM),"growth inhibition [6, 7]","growth inhibition [6, 8]",growth inhibition ([6]; at 50.0 µM)
O=C(CCl)N1CCN(C(c2ccccc2)c2ccccc2)CC1,6%,96% (active),95% (active),12%,95% (active),85.8% (active),9%,97% (active),97.8% (active),12%,91% (active),81.2% (active),13%,97% (active),95.5% (active),15%,97% (active),97.5% (active)
c1ccc(Nc2nnc3nc(-c4ccccc4)c(-c4ccccc4)nn23)cc1,12%,60%,65.2%,12%,82% (active),55.1%,19%,91% (active),91.5% (active),-1%,41%,33%,6%,39%,36.1%,5%,84% (active),70.1% (active)
CC1(C(=O)O)CCC2(C)CCC3(C)C(=CC(=O)C4C5(C)CCC(O)C(C)(C)C5CCC43C)C2C1 (configuration not stated),12%,61%,52.4%,23%,78% (active),64.8%,10%,74% (active),65%,30%,84% (active),75.7% (active),29%,78% (active),60.5%,18%,80% (active),71.3% (active)
COc1cc(/C=C2/C(=O)N(C(=O)c3ccccc3O)N=C2C)cc(OC)c1OC,-14%,23%,64%,9%,35%,16.6%,-8%,28%,36.5%,-4%,26%,26.4%,12%,80% (active),77.1% (active),20%,61%,39.2%
Nc1nc(N)c2nc(Sc3ccc(F)cc3)c(N)nc2n1,-2%,37%,42.7%,-1%,-4%,39.2%,-1%,40%,51.6%,2%,24%,10.3%,-1%,26%,40.9%,0%,58%,75.1% (active)
O=C(O)c1ccccc1C(=O)c1ccc2c(c1)Cc1ccccc1-2,-5%,9%,68.6%,-3%,4%,41.3%,-4%,7%,44.9%,-28%,31%,74.8% (active),4%,5%,42.8%,3%,26%,76% (active)
CCCCCCCC(=O)O[C@H]1[C@H]2[C@@H](CC1(C)C)C(=O)[C@]13O[C@H]1C(=O)[C@]1(CO1)[C@]23C,48%,98% (active),91% (active),47%,98% (active),92.8% (active),65%,98% (active),92.7% (active),80% (active),98% (active),90.8% (active),83% (active),97% (active),90.4% (active),73% (active),97% (active),91.5% (active)
CC(=O)O[C@@H]1[C@@H](O)[C@H]2O[C@@H]3C=C(C)CC[C@]3(CO)[C@]1(C)[C@@]21CO1,34%,93% (active),-11.2%,28%,96% (active),-22.9%,33%,95% (active),5.35%,52%,98% (active),-11.7%,13%,98% (active),9.3%,33%,95% (active),91.8% (active)
CC(/C=C/c1ccco1)=N\NC(=S)NCC(C)C,13%,80% (active),63.5%,-20%,53%,61.9%,38%,86% (active),81.2% (active),16%,61%,64.4%,30%,87% (active),83.5% (active),25%,88% (active),75.5% (active)
CCOC(=O)C(C(=O)OCC)c1ccc([N+](=O)[O-])o1,14%,82% (active),86% (active),-15%,96% (active),86.4% (active),8%,89% (active),89.2% (active),6%,79% (active),81.9% (active),0%,94% (active),87.9% (active),3%,96% (active),82.2% (active)
O=P1(NCC2CCCO2)OCC2(CO1)COP(=O)(NCC1CCCO1)OC2 (configuration not stated),99% (active),95% (active),47.3%,100% (active),98% (active),99.6% (active),100% (active),98% (active),99% (active),99% (active),96% (active),98.4% (active),99% (active),97% (active),98.5% (active),100% (active),96% (active),98.7% (active)
CC(=O)OC12CCC3C4CC=C5CC(O)CCC5(C)C4C(=O)C3C1(C)N1CC(C)CC(O)C1C2C (configuration not stated),7%,40%,74.5% (active),10%,42%,59.5%,5%,68%,62.2%,18%,62%,56.9%,16%,74% (active),64.2%,-23%,59%,47%
COC(=O)/C(C#N)=C/c1cc(OC)c(O)cc1Br,46%,56%,48.6%,31%,44%,40%,44%,68%,42.1%,35%,43%,43.8%,46%,48%,46.5%,54%,76% (active),31.1%
CC(C)/C=C1\CCOC1=O,0%,9%,36.3%,-3%,1%,14.8%,1%,5%,39.8%,5%,3%,44.5%,-3%,4%,-0.55%,0%,6%,21.7%
CCCCCCOC(=O)C(N)Cc1ccc(OC)cc1 (configuration not stated),5%,21%,39.2%,7%,29%,40.5%,6%,42%,56.2%,2%,17%,32.4%,5%,80% (active),52%,-1%,43%,48.1%
COc1ccc2c(c1)CCCN2CCCCCCCN1CCCCC1,13%,49%,72.5% (active),16%,34%,45.5%,26%,73% (active),77.1% (active),22%,58%,90.2% (active),34%,64%,83.5% (active),32%,73% (active),63.1%
Cc1ccccc1N1C(=O)C(=O)c2cccc(C)c21,2%,98% (active),99.2% (active),0%,99% (active),99.5% (active),1%,99% (active),99.7% (active),1%,98% (active),97% (active),2%,99% (active),99.8% (active),0%,99% (active),83.1% (active)
O=C(c1ccccc1)c1ccc(Cl)cc1,-1%,-16%,66.2%,-3%,-5%,37.4%,2%,4%,74.2% (active),1%,2%,-3%,-42%,0%,73.8% (active),1%,2%,81.5% (active)
O=S(=O)(Nc1ccc(-c2ccc(Cl)cc2)cc1)c1ccccc1,68%,97% (active),92.5% (active),58%,99% (active),93.2% (active),75% (active),-21%,97.8% (active),19%,90% (active),92.3% (active),38%,98% (active),95.8% (active),95% (active),98% (active),95% (active)

# Reference: PubChem BioAssay (NCI)
